# “And” between values parts separate entries of the source, which are not always exact repeats. Equal values may be shown once. Inconclusive results are not listed. The source made the active and inactive calls. Cut-off read from the data, not from the text of the source, unless noted: active = inhibition above about 80%; inactive = the rest.
# Key:
# [1] = target: ATP-dependent translocase ABCB1 (Homo sapiens) (UniProt P08183); test: P-glycoprotein substrate transport blockade – cell-based (AID 377; in the data active = fluorescence slope change above about 50%); settings: MDR1-expressing cells, fluorescent substrate accumulation slope; stronger effect = higher value; concentration not given here
# ATP-dependent translocase ABCB1 (Homo sapiens), sequence (P08183 whole entry, looked up): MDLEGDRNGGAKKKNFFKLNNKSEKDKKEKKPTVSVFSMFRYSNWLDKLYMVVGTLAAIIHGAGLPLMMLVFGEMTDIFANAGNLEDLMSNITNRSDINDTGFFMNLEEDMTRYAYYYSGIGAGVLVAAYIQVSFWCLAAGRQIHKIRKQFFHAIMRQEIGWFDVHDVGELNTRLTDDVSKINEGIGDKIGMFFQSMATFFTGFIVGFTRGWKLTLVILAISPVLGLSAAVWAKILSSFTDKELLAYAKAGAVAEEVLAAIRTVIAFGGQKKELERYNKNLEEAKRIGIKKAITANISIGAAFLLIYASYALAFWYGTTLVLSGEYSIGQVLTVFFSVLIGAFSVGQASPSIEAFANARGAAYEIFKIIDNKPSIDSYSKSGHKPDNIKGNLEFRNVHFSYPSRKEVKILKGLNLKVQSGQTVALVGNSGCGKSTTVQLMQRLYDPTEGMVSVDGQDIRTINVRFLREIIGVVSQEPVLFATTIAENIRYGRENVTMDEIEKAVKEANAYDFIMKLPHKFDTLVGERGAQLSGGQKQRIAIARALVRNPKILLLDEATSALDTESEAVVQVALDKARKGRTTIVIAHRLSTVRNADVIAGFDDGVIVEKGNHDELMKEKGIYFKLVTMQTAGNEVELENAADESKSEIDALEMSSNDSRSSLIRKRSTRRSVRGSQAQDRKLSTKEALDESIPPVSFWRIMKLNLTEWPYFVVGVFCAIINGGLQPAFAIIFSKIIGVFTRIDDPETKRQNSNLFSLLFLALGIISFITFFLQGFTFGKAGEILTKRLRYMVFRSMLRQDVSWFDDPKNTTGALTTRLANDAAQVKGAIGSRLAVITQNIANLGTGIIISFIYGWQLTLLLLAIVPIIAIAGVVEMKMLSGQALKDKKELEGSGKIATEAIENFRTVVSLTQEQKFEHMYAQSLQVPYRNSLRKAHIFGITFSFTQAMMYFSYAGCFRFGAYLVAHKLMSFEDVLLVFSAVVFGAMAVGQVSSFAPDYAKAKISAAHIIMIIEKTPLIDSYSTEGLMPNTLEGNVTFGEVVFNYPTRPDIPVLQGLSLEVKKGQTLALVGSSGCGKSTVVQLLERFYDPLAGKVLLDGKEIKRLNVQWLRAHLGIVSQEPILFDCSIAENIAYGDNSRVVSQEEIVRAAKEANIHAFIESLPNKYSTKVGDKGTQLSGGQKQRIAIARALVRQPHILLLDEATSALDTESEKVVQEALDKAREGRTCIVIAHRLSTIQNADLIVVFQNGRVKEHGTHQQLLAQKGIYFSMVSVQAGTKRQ
# [2] = compounds altering viability of human ES cells (AID 493140; call rule not given here;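 note: cells exposed to compounds for four days before counting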); settings: human embryonic stem cell survival screen; stronger effect = higher value
# [3] = signal quenchers or enhancers, Cy5 substrate/SSB – biochemical, NIH Clinical Collection, E. coli SSB, artefact control for HCV NS3 helicase inhibitor project (AID 743268; call rule not given here); settings: Cy5-oligo bound E. coli SSB, fluorescence interference
# [4] = test system: Hepatitis C virus NS3 helicase; test: blockers of NS3h binding to DNA – biochemical, fluorescence polarization, NIH Clinical Collection, primary screen (AID 743270; call rule not given here); settings: NS3 helicase binding to Cy5-dT15 DNA, stronger effect = higher value, concentration not given here
# [5] = target: Single-stranded DNA-binding protein (Escherichia coli (strain K12)) (UniProt P0AGE0); test: SSB-ssDNA binding inhibitors – biochemical, fluorescence polarization, NIH Clinical Collection, counter-screen for HCV NS3 helicase inhibitor project (AID 743271; in the data active = inhibition above about 28%); settings: E. coli SSB-DNA binding, stronger effect = higher value, concentration not given here
# [6] = compounds distorting NS3 helicase fluorescence signal – biochemical, NIH Clinical Collection, artefact control for HCV NS3 helicase inhibitor project (AID 743272; call rule not given here;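 note: HCV NS3 helicase with a Cy5 labelled single stranded DNA probe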); settings: fluorescence interference counterscreen, HCV NS3 helicase assay; stronger effect = lower value
# [7] = test system: Neuropilin-2 / VEGF-C interaction (human); test: small molecules blocking Neuropilin-2/VEGF-C interaction – biochemical, microplate binding format, z-score (AID 743281; call rule not given here); settings: microplate NRP2/VEGF-C binding assay; stronger effect = lower value
# [8] = modulation of C. elegans fzo-1 (AID 1259413; call rule not given here;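 note: fzo-1 mutant C. elegans worms in liquid wells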); settings: C. elegans fzo-1 modulator screen, mean read-out; stronger effect = higher value
# [9] = EMT-state selective cytotoxicity in co-culture – imaging, PC-3E GFP, TEM4-18 mCherry, primary screen (AID 1345086;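 active = compounds killing one labelled cell type while sparing the other, by normalised counts and ratio limits, not self-fluorescent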;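 note: cells exposed to compound for 72 h before imaging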;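 for red/green cell ratio (normalised): normalised mesenchymal count divided by normalised epithelial count so high means epithelial killing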); settings: PC-3E GFP / TEM4-18 mCherry co-culture, imaging cell counts, at 1 µM
# [10] = MELAS cybrid and Rieske KO viability enhancers – cell-based, MELAS cybrids, Rieske KO mouse fibroblasts, CellTiter-Glo, primary screen (AID 1508586;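 active = mean z-score across replicates of 1.96 or higher in either the MELAS or the Rieske mutant cell line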;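 note: z relative to plate mean and SD of compound and empty wells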); settings: low glucose
# [11] = target: NAD(+) hydrolase SARM1 (Homo sapiens) (UniProt Q6SZW1); test: blocking NAD cleavage by SARM1 SAM-TIR – cell lysate, NAD-Glo luminescence (AID 1508614;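 active = compound whose remaining NAD level is above about 45 nM, limit read from the data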;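 note: higher remaining NAD means stronger inhibition of SARM1 NADase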); settings: SAM-TIR HEK293T lysate NADase, at 1 µM, stronger effect = higher value
# NAD(+) hydrolase SARM1 (Homo sapiens), sequence (Q6SZW1 whole entry, looked up, the tested form may be a part): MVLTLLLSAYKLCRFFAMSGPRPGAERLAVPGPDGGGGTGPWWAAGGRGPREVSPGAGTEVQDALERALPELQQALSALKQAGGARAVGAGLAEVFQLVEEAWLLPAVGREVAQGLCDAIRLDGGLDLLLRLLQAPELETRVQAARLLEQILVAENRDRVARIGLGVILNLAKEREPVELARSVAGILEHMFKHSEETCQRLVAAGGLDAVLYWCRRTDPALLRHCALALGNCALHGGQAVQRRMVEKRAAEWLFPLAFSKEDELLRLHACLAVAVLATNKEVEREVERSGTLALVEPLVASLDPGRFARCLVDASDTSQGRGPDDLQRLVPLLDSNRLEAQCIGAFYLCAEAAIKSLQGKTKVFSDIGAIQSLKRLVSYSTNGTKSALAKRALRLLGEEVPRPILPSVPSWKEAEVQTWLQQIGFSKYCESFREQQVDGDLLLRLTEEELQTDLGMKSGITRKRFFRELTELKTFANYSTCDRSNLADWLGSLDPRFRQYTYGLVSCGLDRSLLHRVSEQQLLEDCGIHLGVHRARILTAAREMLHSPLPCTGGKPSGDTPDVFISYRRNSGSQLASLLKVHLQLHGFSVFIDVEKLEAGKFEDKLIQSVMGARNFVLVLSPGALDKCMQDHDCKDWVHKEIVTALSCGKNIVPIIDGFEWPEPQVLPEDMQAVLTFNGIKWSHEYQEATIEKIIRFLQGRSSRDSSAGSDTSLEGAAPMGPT
# [12] = target: Mitogen-activated protein kinase 7 (Homo sapiens) (UniProt Q13164); test: Gal4-ERK5 driven luciferase induction – cell-based, HTS, primary screen (AID 1508626;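 active = luciferase signal above three times the same-plate solvent-only control wells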;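 note: luciferase driven by Gal4-ERK5 fusion binding five Gal4 sites before minimal TATA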); settings: HeLa Gal4-ERK5 transactivation, 18 h, at 5 µM, stronger effect = higher value
# Mitogen-activated protein kinase 7 (Homo sapiens), sequence (Q13164 whole entry, looked up, the tested form may be a part): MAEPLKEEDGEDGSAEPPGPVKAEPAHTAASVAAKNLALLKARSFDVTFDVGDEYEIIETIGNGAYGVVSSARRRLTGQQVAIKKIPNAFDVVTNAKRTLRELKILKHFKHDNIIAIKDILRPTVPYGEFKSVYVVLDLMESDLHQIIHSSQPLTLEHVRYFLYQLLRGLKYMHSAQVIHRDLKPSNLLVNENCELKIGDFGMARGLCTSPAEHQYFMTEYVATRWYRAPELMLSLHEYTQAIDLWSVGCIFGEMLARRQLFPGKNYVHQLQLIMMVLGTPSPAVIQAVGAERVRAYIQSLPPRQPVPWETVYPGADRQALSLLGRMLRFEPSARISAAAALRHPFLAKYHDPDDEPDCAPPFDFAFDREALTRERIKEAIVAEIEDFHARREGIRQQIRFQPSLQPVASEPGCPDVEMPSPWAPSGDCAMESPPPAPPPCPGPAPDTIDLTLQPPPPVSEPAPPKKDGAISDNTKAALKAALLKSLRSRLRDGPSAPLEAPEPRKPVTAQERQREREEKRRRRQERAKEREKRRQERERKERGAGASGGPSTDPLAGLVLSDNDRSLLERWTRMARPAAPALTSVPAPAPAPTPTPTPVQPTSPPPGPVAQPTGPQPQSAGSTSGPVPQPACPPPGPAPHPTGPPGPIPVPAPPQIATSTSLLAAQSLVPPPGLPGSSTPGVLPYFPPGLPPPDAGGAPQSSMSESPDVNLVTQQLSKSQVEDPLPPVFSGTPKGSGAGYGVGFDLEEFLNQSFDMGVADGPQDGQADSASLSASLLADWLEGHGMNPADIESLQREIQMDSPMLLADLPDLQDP
# [13] = galactose survival enhancers in mitochondrial complex I cybrids – cell-based, galactose medium, ATP luminescence, primary screen (AID 1645843;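 active = z-score of at least 1.8 in each of two replicates, scored against plate mean and spread of sample wells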;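 note: positive z means more ATP and so rescue of galactose-driven cybrid death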); settings: complex I mutant cybrid cells, 72 h, stronger effect = higher value
# [14] = growth inhibition, single agent or in combination, cell-based, chromothripsis tumors, cisplatin or BGB combos (AID 1671449); settings: LFS_MB_P medulloblastoma cells;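 note: cells exposed for 96 hours; 0% = vehicle DMSO and 100% = killing by high DMSO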
# [15] = growth inhibition, single agent and combos, cell-based, chromothripsis tumors, cisplatin or BGB combos (AID 1671450); settings: HDN33 neuroblastoma cells, stronger effect = higher value;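 note: cells exposed to compound for four days; 0% = vehicle DMSO and 100% = cell killing by high DMSO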
# [16] = growth inhibition, single agents and combos, ICB984, cell-based, cisplatin or BGB combos, synergistic combos for chromothripsis tumors (AID 1671451; call rule not given here;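 note: cells exposed for 96 hours before readout; 0% = vehicle DMSO and 100% = killing by high DMSO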); settings: ICB984 medulloblastoma cells, drug combinations, stronger effect = higher value
# [17] = growth inhibition, single agents and combos, LFS_MB_1R, cell-based, cisplatin or BGB combos, synergistic combos for chromothripsis tumors (AID 1671452); settings: LFS_MB_1R medulloblastoma cells, stronger effect = higher value;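 note: cells exposed for 96 hours before readout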
# [18] = growth inhibition, single agents and combos, HTB85, cell-based, BGB or cisplatin IC20 combos, synergistic combos for chromothripsis tumors (AID 1671453); settings: HTB85 osteosarcoma cells, drug combinations, stronger effect = higher value;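 note: cells exposed for 96 hours before readout; 0% = vehicle DMSO and 100% = high DMSO killing control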
# [19] = growth inhibition, single agents and combos, CRL2098, cell-based, BGB or cisplatin IC20 combos, synergistic combos for chromothripsis tumors (AID 1671454); settings: CRL2098 osteosarcoma cells, drug combinations, stronger effect = higher value;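 note: cells exposed for 96 h before readout; 0% = vehicle DMSO and 100% = killing by high DMSO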
# [20] = growth inhibition, single agents and combos, HD-MB03, cell-based, BGB or cisplatin IC20 combos, synergistic combos for chromothripsis tumors (AID 1671455; in the data active = inhibition above about 83%;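 note: 0% = vehicle DMSO and 100% = high DMSO as cytotoxic control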); settings: HD-MB03 medulloblastoma cells, stronger effect = higher value
# [21] = growth inhibition, single agents and combos, UWB1.289, cell-based, BGB or cisplatin combos, synergistic combos for chromothripsis tumors (AID 1671456); settings: UWB1.289 ovarian carcinoma cells, stronger effect = higher value;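 note: cells exposed to compound for four days; 0% = vehicle DMSO and 100% = killing by high DMSO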
# [22] = growth inhibition, single agents and combos, LFS_MB_2R, cell-based, cisplatin combos, synergistic combos for chromothripsis tumors (AID 1671457); settings: LFS_MB_2R medulloblastoma cells, stronger effect = higher value;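 note: cells exposed to compound for four days before readout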
# [23] = growth inhibition, MDA-MB-436, cell-based, BGB or cisplatin combos, synergistic combos for chromothripsis tumors (AID 1671458; call rule not given here;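 note: cells exposed for 96 hours; 0% = vehicle DMSO and 100% = killing by high DMSO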); settings: MDA-MB-436 breast carcinoma growth inhibition, drug combinations, stronger effect = higher value
# [24] = UWB1.289_BRCA1 ovarian cancer growth, cell-based, BGB or cisplatin combinations (AID 1671459); settings: UWB1.289 BRCA1 ovarian carcinoma, drug combinations, stronger effect = higher value
# [25] = drug combination toxicity in non-malignant astrocytes – cell-based, BGB or cisplatin IC20 combos, cytotoxicity control for chromothriptic childhood tumor combination screen (AID 1671460); settings: Human astrocytes, viability inhibition, drug combinations, at 0.5 µM, stronger effect = higher value;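 note: cells exposed to compounds for 96 hours before viability readout; 0% = vehicle and 100% = killing control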
# [26] = BT084 cell growth, single and combined drugs, ICGC_MB145, cisplatin and BGB IC40 combos (AID 1671461); settings: BT084 medulloblastoma cells, drug combinations, stronger effect = higher value;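 note: cells exposed to drugs for 96 hours; 0% = vehicle DMSO and 100% = high DMSO full killing control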
# [27] = RCMB18 cell growth, single agent and combined, cisplatin and BGB IC40 combos (AID 1671462); settings: RCMB18 medulloblastoma cells, stronger effect = higher value;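 note: cells exposed to compound for four days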
# [28] = CRL1545 cell growth, single agent and combined, cisplatin and BGB IC20 combos (AID 1671464); settings: CRL1545 osteosarcoma cells, stronger effect = higher value;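 note: cells exposed to compound for 96 hours before readout; 0% = vehicle DMSO and 100% = high DMSO killing control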
# [29] = measured here: combination with BGB IC40, at 0.05 µM
# [30] = measured here: with BGB IC20 combination, at 0.5 µM
# [31] = measured here: with cisplatin IC20 combination, at 0.5 µM
# [32] = measured here: combination with cisplatin, at 0.5 µM
# [33] = measured here: combination with cisplatin, at 5 µM
smiles,measurement,setting,value
CC(C)N=c1cc2n(-c3ccc(Cl)cc3)c3ccccc3nc-2cc1Nc1ccc(Cl)cc1,fluorescence slope change,[1],72.8% (active)
same,survival,[2],11.8 (inactive)
same,fluorescence ratio,[3],0.94 (inactive)
same,inhibition,[4],8.52% (inactive)
same,inhibition,[5],6.69% (inactive)
same,fluorescence ratio,[6],0.96 (inactive)
same,z-score,[7],1.38 (inactive)
same,mean signal,[8],220 (inactive)
same,red/green cell ratio (normalised),"[9]; actives lie on both sides, counts scaled to control wells, 1 = unselective",0.91 (inactive)
same,normalised cell number,[9]; measured here: epithelial PC-3E GFP cell survival,0.92
same,normalised cell number,[9]; measured here: mesenchymal TEM4-18 mCherry cell survival,0.84
same,z-score,"[10]; MELAS cybrid survival, CellTiter-Glo 48 h, stronger effect = higher value",-0.332 (inactive) and -3.07 (inactive)
same,z-score,"[10]; Rieske KO mouse fibroblast survival, CellTiter-Glo 72 h",0.691 and -0.422
same,remaining NAD,[11],10 nM (inactive)
same,luciferase signal,[12],104 AU (inactive)
same,z-score,[13],-1.15 (inactive)
same,inhibition,"[14]; at 0.5 µM, stronger effect = higher value",-31% (inactive)
same,inhibition,"[14]; measured here: combination with BGB IC20, at 0.005 µM",13.3%
same,inhibition,"[14]; measured here: combination with BGB IC40, at 0.005 µM",-22.3%
same,inhibition,[14]; [29],-8.73%
same,inhibition,"[14]; measured here: combination with cisplatin, at 0.5 µM, stronger effect = higher value",-48.5%
same,inhibition,"[14]; measured here: combination with cisplatin, at 5 µM, stronger effect = higher value",8.75%
same,inhibition,"[15]; BGB combo, at 5 µM",-36.1%
same,inhibition,[15]; at 0.5 µM,-26.4% (inactive)
same,inhibition,"[15]; cisplatin combo, at 5 µM",-41.4%
same,inhibition,[15]; [30],-15.2%
same,inhibition,[15]; [31],-29%
same,inhibition,"[15]; single agent, at 5 µM",-25%
same,inhibition,"[16]; BGB IC20 combo, at 0.005 µM",-28.4%
same,inhibition,"[16]; BGB IC40 combo, at 0.005 µM",4.64%
same,inhibition,"[16]; BGB IC40 combo, at 0.05 µM",-16%
same,inhibition,[16]; at 0.5 µM,-34.9% (inactive)
same,inhibition,"[16]; cisplatin combo, at 0.05 µM",-16%
same,inhibition,"[16]; cisplatin combo, at 0.5 µM",-47.3%
same,inhibition,"[16]; cisplatin combo, at 5 µM",-19.4%
same,inhibition,"[16]; measured here: 5 uM single agent, at 5 µM",1.51%
same,inhibition,[17]; at 0.5 µM,-25.1% (inactive)
same,inhibition,[17]; [29],-36.1%
same,inhibition,[17]; [32],-57.3%
same,inhibition,[17]; [33],-48.3%
same,inhibition,[18]; at 0.5 µM,-37.4% (inactive)
same,inhibition,"[18]; measured here: with BGB IC20, at 0.5 µM",-54.6%
same,inhibition,"[18]; measured here: with BGB IC20, at 5 µM",-21.7%
same,inhibition,"[18]; measured here: with cisplatin IC20, at 0.5 µM",-36%
same,inhibition,"[18]; measured here: with cisplatin IC20, at 5 µM",-38.1%
same,inhibition,"[18]; single agent, at 5 µM",-29.1%
same,inhibition,[19]; at 0.5 µM,-74.7% (inactive)
same,inhibition,"[19]; measured here: combination with BGB at IC20, at 0.5 µM",-58.6%
same,inhibition,"[19]; measured here: combination with cisplatin at IC20, at 0.5 µM",-130%
same,inhibition,[20]; at 0.5 µM,-15.1% (inactive)
same,inhibition,"[20]; measured here: combo with BGB at IC20, at 0.5 µM",-15%
same,inhibition,"[20]; measured here: combo with cisplatin at IC20, at 0.5 µM",-18.6%
same,inhibition,[21]; at 0.5 µM,-8.97% (inactive)
same,inhibition,"[21]; measured here: inhibition with BGB combination, at 0.05 µM",-17.6%
same,inhibition,"[21]; measured here: inhibition with cisplatin combination, at 0.05 µM",-17.6%
same,inhibition,[22]; at 0.5 µM,-8.06% (inactive)
same,inhibition,[22]; [32],1.44%
same,inhibition,[22]; [33],-0.801%
same,inhibition,[23]; at 0.5 µM,-2.64% (inactive)
same,inhibition,"[23]; measured here: BGB combination, at 0.5 µM",-2.65%
same,inhibition,"[23]; measured here: BGB combination, at 5 µM",-11.8%
same,inhibition,"[23]; measured here: cisplatin combination, at 0.5 µM",-12.6%
same,inhibition,"[23]; measured here: cisplatin combination, at 5 µM",0.559%
same,inhibition,"[24]; BGB combination, concentration series, at 5 µM",-7.22%
same,inhibition,[24]; at 0.5 µM,-11.4% (inactive)
same,inhibition,"[24]; cisplatin combination, concentration series, at 5 µM",14.7%
same,inhibition,[25],-9.92% (inactive)
same,inhibition,[25]; measured here: combo with BGB IC20,3.64%
same,inhibition,[25]; measured here: combo with cisplatin IC20,-24.8%
same,inhibition,[26]; at 0.5 µM,-8.65% (inactive)
same,inhibition,"[26]; cisplatin combination, at 0.5 µM",-22.2%
same,inhibition,"[26]; cisplatin combination, at 5 µM",-55.6%
same,inhibition,"[26]; measured here: BGB IC40 combination 0.05 uM, at 0.05 µM",17%
same,inhibition,"[26]; single agent, at 5 µM",-11.5%
same,inhibition,[27]; at 0.5 µM,-9.43% (inactive)
same,inhibition,"[27]; cisplatin combo, at 5 µM",-32.6%
same,inhibition,"[27]; measured here: BGB IC40 combination, at 0.05 µM",-2.04%
same,inhibition,[27]; [32],-6.22%
same,inhibition,"[27]; single agent, at 5 µM",-9.57%
same,inhibition,[28]; at 0.5 µM,-22.8% (inactive)
same,inhibition,[28]; [30],-40.5%
same,inhibition,[28]; [31],-13.9%
same,inhibition,"[28]; single agent, at 0.05 µM",-3.12%
same,inhibition,"[28]; single agent, at 5 µM",-18.2%

# From PubChem BioAssay
